Data on 4 molecules can be found in PubChem BioAssay (EPA / NIEHS).

Experiment [1] in a line: BSK_4H_Eotaxin3: BioMAP Diversity Plus: 4H Assay for Eotaxin 3 Biomarker Activity (AID 2283000).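 As to outcome: CCL26 protein level quantified by ELISA in parallel with SRB cytotoxicity check.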 The conditions noted are these: primary human endothelial cells (HUVEC); actives raise or lower the signal. A digest of the protocol:
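HUVEC, 24 h post-dose, ELISA for Eotaxin-3/CCL26. Gain or loss of signal fitted bidirectionally vs DMSO baseline.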

Experiment [2] concerns the target human Peroxisome Proliferator-activated Receptor alpha (PPARa), PPARA (gene 5465) (UniProt Q07869). Briefly: ATG_PPARa_TRANS: Attagene TRANS-FACTORIAL HepG2 Assay for human Peroxisome Proliferator-activated Receptor alpha (PPARa) (AID 2283001; active = hit-call score of the fitted dose curve at least 0.9, where 1 is the maximum). An outline of the steps: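 Reporter transcripts from GAL4-UAS units in transfected HepG2 were quantified 24 h after dosing. Detection used reverse transcription, PCR, fluorescent primer extension and capillary electrophoresis, with DMSO as baseline.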

The target in experiment [3] is human Peroxisome Proliferator-activated Receptor delta (PPARd), PPARD (gene 5467) (UniProt Q03181). Briefly: ATG_PPARd_TRANS: Attagene TRANS-FACTORIAL HepG2 Assay for human Peroxisome Proliferator-activated Receptor delta (PPARd) (AID 2283002; active = hit-call score of the fitted dose curve at least 0.9, where 1 is the maximum). A digest of the protocol:
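Transient HepG2 transfection (multiple GAL4-UAS RTUs, chimeric receptor-Gal4); 24 h dosing; total RNA → oligo(dT) RT → PCR → 6-FAM primer extension → HpaI cut → CE. Positive direction vs DMSO.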

Read-out in experiment [4]: Intercellular Adhesion Molecule 1 (ICAM1), ICAM1 (gene 3383)
Briefly: BSK_3C_ICAM1: BioMAP Diversity Plus: 3C Assay for Intercellular Adhesion Molecule 1 (ICAM1) Biomarker Activity (AID 2283003). Particulars: primary human endothelial cells (HUVEC); actives raise or lower the signal. An outline of the steps:
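Human vascular endothelial primary cells, 3C conditions, 24 h treatment. ICAM-1 by ELISA.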

A short description of experiment [5]: BSK_3C_Proliferation: Cell Proliferation Assessment in the BioMAP Diversity Plus: 3C Assay (AID 2283006).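 As to AC50: potency may reflect either rise or fall in cell number versus DMSO.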 Particulars: primary human endothelial cells (HUVEC). A digest of the protocol: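 Proliferation of human vascular endothelial primary cells after 48 h dosing, quantified as SRB-stained protein at 560 nm relative to DMSO.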
Experiment [6] addresses Peroxisome proliferator-activated receptor gamma (Homo sapiens) (UniProt P37231). Put plainly: ATG_PPARg_TRANS: Attagene TRANS-FACTORIAL HepG2 Assay for human Peroxisome Proliferator-activated Receptor-gamma (PPARg) (AID 2283007; active = hit-call score of the fitted dose curve at least 0.9, where 1 is the maximum). An outline of the steps:
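Twenty-four hours after chemical dosing of transiently transfected HepG2 cells, isolated RNA was converted to cDNA, reporter sequences amplified and 6-FAM-labelled, then HpaI-digested and analysed by capillary electrophoresis. Signal increase against DMSO was fitted.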

For experiment [7], the target named is human RAR-related Orphan Receptor beta (RORb), RORB (gene 6096) (UniProt Q92753). Put plainly: ATG_RORb_TRANS: Attagene TRANS-FACTORIAL HepG2 Assay for human RAR-related Orphan Receptor beta (RORb) (AID 2283010; active = hit-call score of the fitted dose curve at least 0.9, where 1 is the maximum). A digest of the protocol: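 In this TRANS-format test, human HepG2 cells express chimeric NR-Gal4 fusion proteins driving GAL4-UAS reporters. After 24 h dosing, reporter transcripts are measured by fluorescent RT-PCR/capillary electrophoresis, with DMSO as negative control.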
Sequence of human RAR-related Orphan Receptor beta (RORb), RORB (gene 6096) (Q92753 whole entry, looked up, the tested form may be a part): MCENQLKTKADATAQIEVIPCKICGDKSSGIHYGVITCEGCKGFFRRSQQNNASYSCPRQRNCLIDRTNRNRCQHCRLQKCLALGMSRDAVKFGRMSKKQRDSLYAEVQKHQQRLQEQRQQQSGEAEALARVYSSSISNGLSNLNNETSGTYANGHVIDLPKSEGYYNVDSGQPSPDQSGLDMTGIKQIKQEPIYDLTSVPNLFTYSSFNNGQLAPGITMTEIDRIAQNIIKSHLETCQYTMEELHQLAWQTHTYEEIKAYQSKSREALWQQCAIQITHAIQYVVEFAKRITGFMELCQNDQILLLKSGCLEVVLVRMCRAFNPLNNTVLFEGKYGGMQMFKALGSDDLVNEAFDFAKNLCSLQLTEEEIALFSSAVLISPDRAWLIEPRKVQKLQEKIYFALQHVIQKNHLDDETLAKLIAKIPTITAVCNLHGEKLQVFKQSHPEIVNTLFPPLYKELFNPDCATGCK

Experiment [8] addresses human RAR-related Orphan Receptor gamma (RORg), RORC (gene 6097) (UniProt P51449). Put plainly: ATG_RORg_TRANS: Attagene TRANS-FACTORIAL HepG2 Assay for human RAR-related Orphan Receptor gamma (RORg) (AID 2283011; active = hit-call score of the fitted dose curve at least 0.9, where 1 is the maximum). An outline of the steps: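 Readout: reporter transcript induction (RT-PCR, fluorescent primer extension, capillary electrophoresis) after 24 h compound exposure of transiently transfected HepG2 cells carrying a RORg-Gal4 chimera and GAL4-UAS reporters; DMSO served as baseline, with increasing signal fitted.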

For experiment [9], the target named is human Retinoid X Receptor beta (RXRb), RXRB (gene 6257) (UniProt P28702). Briefly: ATG_RXRb_TRANS: Attagene TRANS-FACTORIAL HepG2 Assay for human Retinoid X Receptor beta (RXRb) (AID 2283013; active = hit-call score of the fitted dose curve at least 0.9, where 1 is the maximum). A digest of the protocol: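 Multiplexed TRANS reporter assay in HepG2; 24 h dosing; reporter mRNA by RT-PCR/CE fluorescence; gain-of-signal relative to DMSO.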
Experiment [10] concerns the target human Thyroid Receptor alpha (THRa1), THRA (gene 7067) (UniProt P10827). Briefly: ATG_THRa1_TRANS: Attagene TRANS-FACTORIAL HepG2 Assay for human Thyroid Receptor alpha (THRa1) (AID 2283014; active = hit-call score of the fitted dose curve at least 0.9, where 1 is the maximum). An outline of the steps:
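HepG2 cells transiently transfected with multiplexed GAL4-UAS reporter units for exogenous chimeric THRa1-Gal4; reporter mRNA measured 24 h after dosing by RT-PCR, 6-FAM labelling, HpaI digestion and capillary electrophoresis. Gain-of-signal fitted versus DMSO baseline.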

Read-out in experiment [11]: E-selectin (Homo sapiens) (UniProt P16581)
Briefly: BSK_3C_Eselectin: BioMAP Diversity Plus: 3C Assay for Eselectin Biomarker Activity (AID 2283015).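 As to outcome: cell surface E-selectin protein quantified by ELISA 24 h after dosing.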 The conditions noted are these: primary human endothelial cells (HUVEC); actives raise or lower the signal. An outline of the steps:
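Primary human umbilical vein endothelial cells (3C system) were dosed with chemical and cell-surface E-selectin measured by ELISA 24 h later. Bidirectional curve fitting used DMSO as negative control and baseline.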

Read-out in experiment [12]: Interleukin-1 alpha (IL1a), IL1A (gene 3552)
Briefly: BSK_BE3C_IL1a: BioMAP Diversity Plus: BE3C Assay for Interleukin-1 alpha (IL1a) Biomarker Activity (AID 2283016). The conditions noted are these: primary human bronchial epithelial cells; actives raise or lower the signal. A digest of the protocol: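 Cultures of primary human bronchial epithelial cells receive test chemical. After 24 h, IL-1a is quantified by ELISA, while parallel wells are fixed in TCA and SRB-stained for total protein. Changes in either direction are fitted relative to DMSO.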

Read-out in experiment [13]: Monocyte Chemoattractant Protein-1 (MCP1), CCL2 (gene 6347)
Briefly: BSK_3C_MCP1: BioMAP Diversity Plus: 3C Assay for Monocyte Chemoattractant Protein-1 (MCP1) Biomarker Activity (AID 2283017). Particulars: primary human endothelial cells (HUVEC); actives raise or lower the signal. A digest of the protocol:
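Primary human umbilical vein endothelial cells (3C system) were exposed to test chemical for 24 h, after which MCP-1 was quantified by ELISA. Activity was fitted bidirectionally against DMSO as negative control and baseline.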

Read-out in experiment [14]: Monocyte Chemoattractant Protein-1 (MCP1), CCL2 (gene 6347)
Put plainly: BSK_4H_MCP1: BioMAP Diversity Plus: 4H Assay for Monocyte Chemoattractant Protein-1 (MCP1) Biomarker Activity (AID 2283018). The conditions noted are these: primary human endothelial cells (HUVEC); actives raise or lower the signal. An outline of the steps:
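Readout: MCP-1 ELISA on compound-treated HUVEC, sampled 24 h post-dosing. Baseline and negative control DMSO; bidirectional fit. Overt toxicity checked alongside by sulforhodamine B protein staining at time of biomarker measurement.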

Read-out in experiment [15]: Human Leukocyte Antigen - DR isotype (HLADR), HLA-DRA (gene 3122)
Put plainly: BSK_3C_HLADR: BioMAP Diversity Plus: 3C Assay for Human Leukocyte Antigen - DR isotype (HLADR) Biomarker Activity (AID 2283019). The conditions noted are these: primary human endothelial cells (HUVEC); actives raise or lower the signal. An outline of the steps: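 Primary human umbilical vein endothelial cells (3C system) were dosed with compound and cell-surface HLA-DR was quantified by ELISA at 24 h. Activity was fitted bidirectionally against DMSO as negative control and baseline.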

Read-out in experiment [16]: Interleukin-8 (IL8), CXCL8 (gene 3576)
Put plainly: BSK_3C_IL8: BioMAP Diversity Plus: 3C Assay for Interleukin-8 (IL8) Biomarker Activity (AID 2283020). Particulars: primary human endothelial cells (HUVEC); actives raise or lower the signal. An outline of the steps:
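Human vascular endothelial cells (umbilical vein) in the 3C system; IL-8 level detected by ELISA at 24 h post-dose, with DMSO as baseline.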

Experiment [17] addresses Nuclear receptor subfamily 1 group I member 2 (Homo sapiens) (UniProt O75469). Briefly: ATG_PXR_TRANS: Attagene TRANS-FACTORIAL HepG2 Assay for human Pregnane X Receptor (PXR) (AID 2283008; active = hit-call score of the fitted dose curve at least 0.9, where 1 is the maximum). A digest of the protocol:
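HepG2 cells transiently transfected with GAL4-UAS reporter units and PXR-Gal4 chimera, exposed 24 h. Reporter mRNA quantified by RT-PCR, fluorescent labelling, HpaI digestion and capillary electrophoresis; gain of signal vs DMSO.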

Experiment [18] concerns the target human Retinoic Acid Receptor beta (RARb), RARB (gene 5915) (UniProt P10826). Put plainly: ATG_RARb_TRANS: Attagene TRANS-FACTORIAL HepG2 Assay for human Retinoic Acid Receptor beta (AID 2283004; active = hit-call score of the fitted dose curve at least 0.9, where 1 is the maximum). A digest of the protocol:
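HepG2 cells transiently transfected with multiplexed GAL4-UAS reporter units expressing chimeric NR–Gal4 fusions; 24 h compound exposure. Reporter mRNA quantified by RT-PCR, 6-FAM labelling, HpaI digestion and capillary electrophoresis; gain-of-signal fitted against DMSO baseline.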

The target of experiment [19] is human Retinoic Acid Receptor gamma (RARg), RARG (gene 5916) (UniProt P13631). Briefly: ATG_RARg_TRANS: Attagene TRANS-FACTORIAL HepG2 Assay for human Retinoic Acid Receptor gamma (RARg) (AID 2283009; active = hit-call score of the fitted dose curve at least 0.9, where 1 is the maximum). An outline of the steps: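 HepG2, RARg-GAL4 TRANS system, 24 h exposure; reporter mRNA by RT-PCR + CE fluorescence; increase over DMSO.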
For experiment [20], the target named is Retinoic acid receptor RXR-alpha (Homo sapiens) (UniProt P19793). Put plainly: ATG_RXRa_TRANS: Attagene TRANS-FACTORIAL HepG2 Assay for human Retinoid X Receptor alpha (RXRa) (AID 2283012; active = hit-call score of the fitted dose curve at least 0.9, where 1 is the maximum). An outline of the steps: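 Cells (HepG2) carried transiently transfected GAL4-responsive reporter units. Following a 24 h chemical incubation, reporter mRNA induction was read via RT-PCR fragment analysis; DMSO served as negative control and baseline.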
Sequence of Retinoic acid receptor RXR-alpha (Homo sapiens) (P19793 whole entry, looked up, the tested form may be a part): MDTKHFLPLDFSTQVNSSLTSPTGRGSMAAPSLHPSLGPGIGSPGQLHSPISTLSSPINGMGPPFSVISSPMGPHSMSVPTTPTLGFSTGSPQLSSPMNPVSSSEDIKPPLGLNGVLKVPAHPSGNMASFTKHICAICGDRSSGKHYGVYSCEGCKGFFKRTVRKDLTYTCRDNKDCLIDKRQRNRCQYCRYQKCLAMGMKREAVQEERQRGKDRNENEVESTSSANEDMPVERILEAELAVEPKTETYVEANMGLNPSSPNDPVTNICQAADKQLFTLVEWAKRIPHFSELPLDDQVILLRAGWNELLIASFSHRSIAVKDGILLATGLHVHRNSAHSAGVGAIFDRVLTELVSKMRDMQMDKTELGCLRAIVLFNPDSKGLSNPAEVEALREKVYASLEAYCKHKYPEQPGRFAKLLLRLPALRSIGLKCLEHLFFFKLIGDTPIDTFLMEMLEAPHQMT

Results filed as inconclusive are left out. Activity calls are given as the source filed them. The calls were made as follows, unless noted: active = hit-call score of the fitted dose curve at least 0.9, where 1 is the maximum; inactive = score below 0.9.

Sequence of E-selectin (Homo sapiens) (P16581 whole entry, looked up): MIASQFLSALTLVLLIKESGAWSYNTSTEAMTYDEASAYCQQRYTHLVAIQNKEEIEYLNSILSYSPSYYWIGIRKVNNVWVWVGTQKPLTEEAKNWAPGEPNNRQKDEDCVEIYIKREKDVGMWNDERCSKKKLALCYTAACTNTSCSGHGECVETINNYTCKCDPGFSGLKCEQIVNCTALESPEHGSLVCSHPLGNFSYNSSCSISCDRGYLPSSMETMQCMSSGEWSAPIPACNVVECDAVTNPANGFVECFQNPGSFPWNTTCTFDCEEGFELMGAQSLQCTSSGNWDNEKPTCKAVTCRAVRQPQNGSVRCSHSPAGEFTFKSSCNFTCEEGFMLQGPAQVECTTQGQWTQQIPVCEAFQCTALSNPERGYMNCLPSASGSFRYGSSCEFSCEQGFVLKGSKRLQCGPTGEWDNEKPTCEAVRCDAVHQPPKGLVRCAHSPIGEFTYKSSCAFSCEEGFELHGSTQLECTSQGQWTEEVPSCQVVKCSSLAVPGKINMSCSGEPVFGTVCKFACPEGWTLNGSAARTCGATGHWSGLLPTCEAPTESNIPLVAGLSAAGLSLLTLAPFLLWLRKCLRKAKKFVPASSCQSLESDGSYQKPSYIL
Sequence of human Peroxisome Proliferator-activated Receptor delta (PPARd), PPARD (gene 5467) (Q03181 whole entry, looked up, the tested form may be a part): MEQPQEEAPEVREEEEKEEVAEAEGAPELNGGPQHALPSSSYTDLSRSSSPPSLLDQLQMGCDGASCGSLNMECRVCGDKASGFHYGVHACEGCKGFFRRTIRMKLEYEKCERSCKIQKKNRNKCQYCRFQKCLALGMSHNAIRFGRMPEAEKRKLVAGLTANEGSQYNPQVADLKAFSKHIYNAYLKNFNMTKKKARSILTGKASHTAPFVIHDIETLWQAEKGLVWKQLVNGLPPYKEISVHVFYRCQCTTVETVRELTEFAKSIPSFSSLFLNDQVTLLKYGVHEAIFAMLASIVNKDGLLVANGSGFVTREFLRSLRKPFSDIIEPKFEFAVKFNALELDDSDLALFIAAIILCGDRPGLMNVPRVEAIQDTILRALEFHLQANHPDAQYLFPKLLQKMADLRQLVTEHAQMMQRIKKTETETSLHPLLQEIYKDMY
Sequence of Peroxisome proliferator-activated receptor gamma (Homo sapiens) (P37231 whole entry, looked up): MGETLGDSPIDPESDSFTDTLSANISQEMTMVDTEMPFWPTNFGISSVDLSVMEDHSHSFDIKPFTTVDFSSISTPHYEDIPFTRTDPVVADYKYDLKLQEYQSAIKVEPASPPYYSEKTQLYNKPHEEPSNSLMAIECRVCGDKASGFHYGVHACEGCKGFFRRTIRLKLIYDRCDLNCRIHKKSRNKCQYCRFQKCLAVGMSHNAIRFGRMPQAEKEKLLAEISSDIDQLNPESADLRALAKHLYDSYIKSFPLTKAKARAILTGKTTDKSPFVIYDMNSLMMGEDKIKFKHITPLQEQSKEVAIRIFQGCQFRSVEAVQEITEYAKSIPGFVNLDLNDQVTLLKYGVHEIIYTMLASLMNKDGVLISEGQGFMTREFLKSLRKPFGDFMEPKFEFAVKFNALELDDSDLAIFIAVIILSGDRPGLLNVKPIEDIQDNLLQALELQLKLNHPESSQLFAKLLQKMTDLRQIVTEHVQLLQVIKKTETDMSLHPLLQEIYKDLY
Sequence of human RAR-related Orphan Receptor gamma (RORg), RORC (gene 6097) (P51449 whole entry, looked up, the tested form may be a part): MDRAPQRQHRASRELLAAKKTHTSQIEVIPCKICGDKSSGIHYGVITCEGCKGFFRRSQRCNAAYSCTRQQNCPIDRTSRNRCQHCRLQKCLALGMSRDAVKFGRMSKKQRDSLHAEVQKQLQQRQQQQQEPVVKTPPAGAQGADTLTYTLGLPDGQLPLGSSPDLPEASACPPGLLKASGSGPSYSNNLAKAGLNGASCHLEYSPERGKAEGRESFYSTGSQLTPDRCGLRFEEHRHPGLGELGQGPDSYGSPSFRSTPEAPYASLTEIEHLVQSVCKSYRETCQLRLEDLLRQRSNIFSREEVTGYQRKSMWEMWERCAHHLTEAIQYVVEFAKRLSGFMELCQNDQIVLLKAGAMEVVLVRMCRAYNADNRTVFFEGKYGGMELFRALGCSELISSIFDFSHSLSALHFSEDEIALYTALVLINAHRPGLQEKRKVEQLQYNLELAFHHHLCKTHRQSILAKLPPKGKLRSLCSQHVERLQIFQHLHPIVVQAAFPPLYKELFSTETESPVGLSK
Sequence of human Thyroid Receptor alpha (THRa1), THRA (gene 7067) (P10827 whole entry, looked up, the tested form may be a part): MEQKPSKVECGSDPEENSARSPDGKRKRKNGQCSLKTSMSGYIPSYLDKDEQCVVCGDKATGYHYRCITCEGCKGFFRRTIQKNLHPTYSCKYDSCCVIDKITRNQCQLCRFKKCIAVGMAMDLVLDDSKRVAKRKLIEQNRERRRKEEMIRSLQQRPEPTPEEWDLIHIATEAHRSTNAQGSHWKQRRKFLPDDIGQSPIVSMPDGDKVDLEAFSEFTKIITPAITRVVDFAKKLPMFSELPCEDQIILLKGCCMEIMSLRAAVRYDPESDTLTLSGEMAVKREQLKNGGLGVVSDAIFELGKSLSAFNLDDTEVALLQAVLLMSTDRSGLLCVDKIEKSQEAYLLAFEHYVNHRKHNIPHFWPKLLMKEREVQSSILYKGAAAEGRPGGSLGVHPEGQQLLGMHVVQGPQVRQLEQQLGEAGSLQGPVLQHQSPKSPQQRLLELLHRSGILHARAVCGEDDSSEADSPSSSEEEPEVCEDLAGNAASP
Sequence of human Peroxisome Proliferator-activated Receptor alpha (PPARa), PPARA (gene 5465) (Q07869 whole entry, looked up, the tested form may be a part): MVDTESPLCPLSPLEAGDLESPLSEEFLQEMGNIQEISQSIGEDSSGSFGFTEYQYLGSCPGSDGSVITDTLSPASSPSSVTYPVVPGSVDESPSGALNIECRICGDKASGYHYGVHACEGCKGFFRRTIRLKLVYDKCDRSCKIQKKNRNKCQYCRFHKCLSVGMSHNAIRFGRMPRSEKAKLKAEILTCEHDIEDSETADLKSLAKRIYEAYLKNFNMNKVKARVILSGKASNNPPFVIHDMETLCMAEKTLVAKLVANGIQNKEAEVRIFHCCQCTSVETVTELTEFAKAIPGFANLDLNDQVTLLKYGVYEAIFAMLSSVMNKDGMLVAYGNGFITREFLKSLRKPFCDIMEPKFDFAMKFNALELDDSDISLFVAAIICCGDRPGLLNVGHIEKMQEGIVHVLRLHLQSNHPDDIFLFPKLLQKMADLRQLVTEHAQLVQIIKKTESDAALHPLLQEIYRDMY
Sequence of Nuclear receptor subfamily 1 group I member 2 (Homo sapiens) (O75469 whole entry, looked up, the tested form may be a part): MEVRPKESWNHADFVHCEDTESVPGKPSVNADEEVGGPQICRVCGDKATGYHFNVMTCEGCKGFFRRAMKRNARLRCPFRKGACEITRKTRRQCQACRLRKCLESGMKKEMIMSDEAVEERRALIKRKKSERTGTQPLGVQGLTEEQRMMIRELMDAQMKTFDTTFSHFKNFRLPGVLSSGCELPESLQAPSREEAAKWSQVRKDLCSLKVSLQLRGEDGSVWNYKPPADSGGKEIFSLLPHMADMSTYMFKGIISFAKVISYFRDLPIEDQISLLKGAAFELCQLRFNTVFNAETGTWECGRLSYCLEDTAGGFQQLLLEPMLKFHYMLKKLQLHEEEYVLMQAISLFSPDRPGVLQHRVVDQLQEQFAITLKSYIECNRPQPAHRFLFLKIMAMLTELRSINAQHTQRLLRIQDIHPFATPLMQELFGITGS
Sequence of human Retinoic Acid Receptor beta (RARb), RARB (gene 5915) (P10826 whole entry, looked up, the tested form may be a part): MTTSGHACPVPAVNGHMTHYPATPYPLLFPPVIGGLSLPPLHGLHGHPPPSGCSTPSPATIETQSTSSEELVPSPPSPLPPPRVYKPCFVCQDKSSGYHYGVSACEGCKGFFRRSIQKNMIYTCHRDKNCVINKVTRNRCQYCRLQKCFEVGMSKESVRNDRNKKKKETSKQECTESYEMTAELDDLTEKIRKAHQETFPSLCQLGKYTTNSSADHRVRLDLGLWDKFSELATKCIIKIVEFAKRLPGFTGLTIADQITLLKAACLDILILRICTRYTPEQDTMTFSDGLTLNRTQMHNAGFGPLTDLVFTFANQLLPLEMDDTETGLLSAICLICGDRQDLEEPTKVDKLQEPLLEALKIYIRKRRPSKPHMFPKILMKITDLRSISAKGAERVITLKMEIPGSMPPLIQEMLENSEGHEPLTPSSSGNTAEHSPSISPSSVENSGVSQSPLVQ

As to `CN(C)NC(=O)CCC(=O)O`, the result in experiment [1], in experiment [2], in experiment [3], in [4], in [5] and in experiment [6] was inactive. For the same molecule, the outcome in experiment [7], in experiment [8], in [9], in experiment [10], in experiment [11] and in experiment [12] was inactive. Moreover, the outcome in experiment [13], in experiment [14], in experiment [15] and in [16] was inactive.
With `CNC(=O)ON=C(C)SC`, the outcome in [1], in [2], in [3], in experiment [4], in [5] and in experiment [6] was inactive. For the same molecule, the call in experiment [17], in [7], in experiment [8], in experiment [9], in experiment [11] and in experiment [12] was inactive. Also, the outcome in [13], in experiment [14], in experiment [15] and in experiment [16] was inactive.
As a reminder, the AC50 is the concentration at which the activity in the assay is half-maximal. Consider `N#CSCSC#N`, for which the AC50 in experiment [1] was 6.94 µM (active); in experiment [4], 8.09 µM (active); in experiment [5], 2.07 µM (active); in experiment [11] it was 10.9 µM (active); in experiment [13] it was 8.34 µM (active); in [14], 7.62 µM (active). Further, the half-maximal activity concentration (AC50) in experiment [16] was 11.7 µM (active). Moreover, the molecule was called inactive in experiment [2], in [3], in [18], in experiment [6], in experiment [17] and in experiment [19]. Also, the outcome in [20], in experiment [10] and in [12] was inactive.
For `CCOP(=S)(OCC)Oc1ccc2c(C)c(Cl)c(=O)oc2c1`, the result in [1], in experiment [2], in [3], in experiment [4], in [18] and in experiment [6] was inactive. The call in experiment [19], in experiment [7], in experiment [8], in experiment [20], in [10] and in experiment [11] was inactive. For the same molecule, the result in [12], in [13], in [14], in [15] and in experiment [16] was inactive. The figures for the AC50 in [5] and in experiment [17] were 9.56 µM (active) and 3.94 µM (active), respectively.
